HT1080NT lethal: qHTS for induction of synthetic lethality in tumor cells producing 2HG: qHTS for the HT-1080-NT fibrosarcoma cell line. HT-1080-NT fibrosarcoma viability, CellTiter-Glo ATP luminescence, 48 h. Potency, µM (series often up to 46.1 µM), without a hit: at the highest dose activity, negative = less viability, usual class: cytotoxic. hit rate 1.6% among 360,000;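 also: NT is the 2HG producing partner of a matched IDH1 knockdown line; 0% = DMSO-treated cells and -100% = media-only wells without cells; nearly all actives have a fitted effect of over 55% in size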
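HT-1080-NT; 750 cells/well; 5% FBS RPMI; 48 h compound, 37 degrees C; CellTiter-Glo luminescence; curve fitting and curve-class assignment.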
TDP1 cell CPT: qHTS for Inhibitors of human tyrosyl-DNA phosphodiesterase 1 (TDP1): qHTS in cells in presence of CPT; chicken DT40 Tdp1-/-;hTDP1 cells + 20 nM CPT, ATP luminescence, 48 h; Potency, µM (titrated, usually from 46.2 µM), inactives show top-dose activity change, negative = growth inhibition, hits mostly inhibitors; hit rate 12% among 420,000; AID 686979, 2013; also: nearly all actives have a fitted effect of over 55% in size
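Cell growth measured by CellTiter-Glo luminescence after a minimum 48 h, 37 C compound exposure with 20 nM CPT in Tdp1-knockout DT40 cells stably expressing hTDP1, seeded 400/well; qHTS titration format.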
HT1080 IDH1KD tx: qHTS for induction of synthetic lethality in tumor cells producing 2HG: qHTS for the HT-1080-IDH1KD cell line. HT-1080 IDH1 knockdown viability, ATP luminescence, 48 h. Potency, µM (doses to about 46.1 µM), without a hit: at the highest dose activity, negative = toxicity, most hits filed as cytotoxic. hit rate 2% among 360,000. AID 686971, 2013;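 also: 0% = DMSO wells and -100% = cell-free medium wells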
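Using the IDH1-knockdown HT-1080 line run in the same batch and compound series as the NT line, viability after 48 h at 37 °C was determined by CellTiter-Glo luminescence and expressed as % activity.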
KB-3-1 cytotox: qHTS assay for MDR1-selective chemotherapeutics: Primary screen using the parental adenocarcinoma cell KB-3-1; KB-3-1 viability, CellTiter-Glo ATP luminescence, 72 h; Potency, µM (highest dose often 46.1 µM), usual class: cytotoxic; hit rate 1.4% among 400,000; also: nearly all actives have a fitted effect of over 60% in size
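Multi-concentration cytotoxicity screen in KB-3-1 cells grown in DMEM lacking phenol red with 10% FBS. After 72 h at 37 °C with compound, ATP-dependent luminescence was recorded.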
KB-V1 MDR tox: qHTS assay for MDR1-selective chemotherapeutics: Primary screen using the drug-selected MDR subline cells KB-V1 | hit rate 3.4% among 400,000 | AID 1347076, 2019 | KB-V1 MDR cells viability, CellTiter-Glo, 72 h | Potency, µM (top dose mostly 46.1 µM), hits mostly cytotoxic; also: nearly all actives have a fitted effect of over 60% in size
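Cells of the MDR subline KB-V1 are plated, dosed with compound at multiple concentrations, and incubated 72 h at 37 degrees C; CellTiter-Glo is then added and luminescence read after 10 min.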
DT40 TDP1 no CPT: qHTS for Inhibitors of human tyrosyl-DNA phosphodiesterase 1 (TDP1): qHTS in cells in absence of CPT. DT40 Tdp1-/- hTDP1 cells, no CPT, ATP luminescence, 48 h. Potency, µM (highest dose often 46.2 µM), without a hit: at the top dose activity change, negative = growth inhibition, actives largely listed as inhibitors. hit rate 15% among 420,000. AID 686978, 2013; also: nearly all actives have a fitted effect of over 55% in size
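Growth kinetics read by CellTiter-Glo luminescence after ≥48 hr at 37 °C. Cells: DT40 Tdp1-/- stably carrying human TDP1, 400 per well, compound exposure in the absence of CPT (DMSO vehicle).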
The depositor's hits bear a star; i = inactive; ? = inconclusive; · = no result shown. Hits are enriched below; roughly 19% of the tested compounds scored in any of these assays. Calls follow the shape of the dose curve; as a rule, active = well fitted curve in the direction sought with a large enough effect; inconclusive = small, poorly fitted or top-dose-only effect, or another doubt; inactive = no such curve, though single readings can be large; an effect the other way counts as inactive or inconclusive. Unless noted, % is scaled to controls: 0 for no effect and ±100 for the full control effect; potency is read from the fitted curve at half-maximal effect.

SMILES	HT1080NT lethal	TDP1 cell CPT	HT1080 IDH1KD tx	KB-3-1 cytotox	KB-V1 MDR tox	DT40 TDP1 no CPT
O=S1(=O)N=C(Oc2cccc(-c3ccccc3)c2)c2ccccc21	·	·	·	i	i	·
COc1ccc(OC)c(CNCc2c(C(=O)O)n(Cc3cccc(F)c3)c3cc(OC)ccc23)c1	·	?	·	i	i	20.6µM*
Cc1ccc2nc(-c3ccc(O)cc3)oc2c1	?	-29.1%	-6.8%	i	i	-20.5%
Cc1ccc(CNC(=O)CC[C@H]2O[C@@H](n3cc(C)c(=O)[nH]c3=O)C[C@@H]2O)o1	0.0%	-5.3%	5.5%	i	i	5.9%
CC1CCC(NC(=O)COC(=O)c2n[nH]c(=O)c3ccccc23)CC1 (stereo not given)	2.5%	-19.4%	0.5%	i	i	0.9%
CCOC(=O)c1c(NC(=O)CS(=O)(=O)c2cn(CC)c3ccccc23)sc2c1CCCCC2	7.0%	20.6µM*	0.9%	i	i	?
Cc1nnc(SCCC(=O)Nc2ccccc2Cl)o1	21.1%	-1.2%	25.0%	i	i	-5.8%
CC(=O)N(C)Cc1ccc(C(=O)CCl)cc1	-1.9%	1.03µM*	-16.3%	i	i	0.92µM*
CCCCOc1[nH]c2nc(-c3ccco3)n(Cc3ccco3)c(=N)c2c1C#N	8.0%	?	11.9%	i	?	23.1µM*
COc1ccc(CN2C(=O)N(c3ccc(F)cc3)C(=O)C2CC(=O)Nc2ccccc2)cc1 (stereo not given)	·	13µM*	·	i	i	13µM*
O=C(COC(=O)c1ccccc1C(=O)c1ccc(Cl)cc1)NCC1CCCO1 (stereo not given)	9.3%	2.7%	16.7%	i	i	-11.1%
COC(=O)[C@]1(C)N[C@H](c2ccc(-c3ccc(Cl)c(Cl)c3)c(OC)c2)[C@@H]2C(=O)N(C)C(=O)[C@@H]21	?	9.2µM*	?	?	i	7.31µM*
Nc1nonc1-n1nnc(C(=O)N/N=C/c2cc(Br)ccc2O)c1CNc1ccccc1	?	8.2µM*	23.1µM*	?	i	8.2µM*
O=C(C1CCC(Cn2c(=O)c3sccc3n(Cc3ccc(F)cc3)c2=O)CC1)N1CCOCC1 (stereo not given)	·	23.1µM*	·	i	i	18.4µM*
O=C(Cn1ncc(Cl)c(Cl)c1=O)c1ccc(Cl)cc1	14.6µM*	2.91µM*	?	?	?	2.59µM*
O=C(O)C1CC=CCC1C(=O)NCc1ccc(Cl)c(Cl)c1 (stereo not given)	7.4%	15.9%	4.9%	i	i	-28.8%
CN(c1ccccc1)S(=O)(=O)c1ccc(NC(=O)c2ccccc2)cc1	1.8%	-21.6%	-3.1%	?	?	?
O=C1C=CC2C(c3ccc4c(c3)OCO4)CC1N2Cc1ccccc1 (stereo not given)	-19.2%	8.2µM*	-19.5%	9.2µM*	?	6.51µM*
COc1ccc(C(=S)Nc2ccc(C)cc2)cc1	4.7%	-24.1%	17.3%	i	i	-4.1%

Screening data (PubChem BioAssay)
